High-throughput results deposited in PubChem by National Center for Advancing Translational Sciences (NCATS).
In the library only some 1.4% were active in any assay of this set; here they are far more common.
AmpC no deterg: inhibitors of E. coli AmpC beta-lactamase without detergent. AID 485341. P00811. AmpC nitrocefin hydrolysis, absorbance 480 nm, 0.0001% Triton. 0.52% of 330,000 active. Potency, µM (series often up to 57.1 µM), without a hit: top-dose activity change, negative = inhibition, most hits filed as inhibitors;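 also: potency is read from the fitted curve at half-maximal effect; plate controls were no compound for no effect and no enzyme for full effect; nearly all actives have a fitted effect of over 20% in size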
Target sequence (P00811 whole entry, looked up): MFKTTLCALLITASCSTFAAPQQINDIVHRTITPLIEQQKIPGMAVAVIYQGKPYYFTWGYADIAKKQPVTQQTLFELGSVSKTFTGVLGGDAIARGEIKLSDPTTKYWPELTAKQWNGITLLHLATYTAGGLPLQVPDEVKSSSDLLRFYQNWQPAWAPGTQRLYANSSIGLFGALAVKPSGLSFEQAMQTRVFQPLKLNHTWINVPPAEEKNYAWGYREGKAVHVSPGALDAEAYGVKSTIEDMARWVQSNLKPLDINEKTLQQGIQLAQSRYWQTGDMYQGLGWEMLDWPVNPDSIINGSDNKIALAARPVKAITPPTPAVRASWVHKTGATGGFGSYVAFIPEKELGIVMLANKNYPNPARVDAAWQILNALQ
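AmpC (5.3 nM in the dispensed reagent) in 20 mM phosphate pH 7.0 with 0.01% (detergent screen) or 0.0001% Triton X-100 was preincubated with compounds for 15 min at room temperature. Nitrocefin was then added from an 800 uM solution, and hydrolysis was followed at 480 nm.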
AMA1-RON2 inh: disrupts binding of P. falciparum AMA1 to RON2; AlphaScreen AMA1-biotinylated RON2 peptide binding; Potency, µM (titrated, usually from 58.2 µM), without a hit: at the highest dose activity change, negative = inhibition, most hits filed as inhibitors; 0.2% of 360,000 active;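 also: potency is read from the fitted curve at half-maximal effect; 0% = vehicle wells and -100% = peptide control; nearly all actives have a fitted effect of over 45% in size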
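AMA1 (3D7) with his tag at 25 nM final met compounds first, then biotinylated RON2 peptide at 25 nM; detection used donor plus acceptor beads, 10 µg/mL apiece, read by AlphaScreen after 30 min at room temperature.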
VACV mCherry inh: vaccinia inhibition (mCherry reporter). Potency, µM (titrated, usually from 36.5 µM), without a hit: at the top dose activity change, negative = inhibition, hits mostly inhibitors. Vaccinia virus mCherry reporter infection, fluorescence. 0.63% of 310,000 active; calls by dose curve; tested in A549 cells; also: potency is read from the fitted curve at half-maximal effect; % is scaled to controls: 0 for no effect and ±100 for the full control effect; nearly all actives have a fitted effect of over 35% in size
AmpC detergent: inhibitors of E. coli AmpC beta-lactamase with detergent; AmpC hydrolysis of nitrocefin, absorbance 480 nm, 0.01% Triton; Potency, µM (titrated, usually from 114 µM), inactives show at the top dose activity change, negative = inhibition, usual class: inhibitors; 0.041% of 370,000 active;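 also: potency is read from the fitted curve at half-maximal effect; 0% = no-compound wells and -100% = no-enzyme wells; nearly all actives have a fitted effect of over 25% in size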
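AmpC (5.3 nM in the dispensed reagent) in 20 mM phosphate pH 7.0 with 0.01% (detergent screen) or 0.0001% Triton X-100 was preincubated with compounds for 15 min at room temperature. Nitrocefin was then added from an 800 uM solution, and hydrolysis was followed at 480 nm.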
Vaccinia Venus: inhibitors of vaccinia virus (Venus reporter); Vaccinia virus Venus reporter expression, fluorescence; Potency, µM (doses to about 36.5 µM), for inactives: top-dose activity change, negative = inhibition, usual class: inhibitors; 0.46% of 330,000 active; AID 720580; calls by dose curve; tested in A549 cells; also: potency is read from the fitted curve at half-maximal effect; % is scaled to controls: 0 for no effect and ±100 for the full control effect; nearly all actives have a fitted effect of over 30% in size
SARS PLpro yeast-1: SARS-CoV PLP inhibition in yeast; Potency, µM (doses to about 32.9 µM), without a hit: top-dose activity, positive = growth rescue, most hits filed as activators; 0.19% of 330,000 active; S. cerevisiae expressing SARS-CoV PLpro, growth rescue; calls by dose curve; also: potency is read from the fitted curve at half-maximal effect; 0% is about no effect; nearly all actives have a fitted effect of over 55% in size
SARS PLpro yeast-2: Inhibits SARS-CoV PLP in yeast, hit validation. 19% of 1,000 active. calls only. yeast expressing SARS-CoV PLpro, growth phenotype rescue. shares compounds with SARS PLpro yeast-1; call rule not given here
Active calls of the source: *; i = inactive; u = inconclusive; x = no result shown; + = active, no number; ! = not confirmed by another sample; [ ] = remark or other dose. Unless noted, calls follow the shape of the dose curve; as a rule, active = well fitted curve in the direction sought with a large enough effect; inconclusive = small, poorly fitted or top-dose-only effect, or another doubt; inactive = no such curve, though single readings can be large; an effect the other way counts as inactive or inconclusive.

SMILES	AmpC no deterg	AMA1-RON2 inh	VACV mCherry inh	AmpC detergent	Vaccinia Venus	SARS PLpro yeast-1	SARS PLpro yeast-2
O=C(c1ccc(-n2c(SCc3cccc(F)c3)nc3ccccc3c2=O)cc1)N1CCOCC1	244%	-12%	-9%	-3%	3%	3.2µM*	+
CCCN1CNc2c(c(=O)[nH]c(=S)n2CCc2ccsc2)C1	x	x	-3%	x	-14%	x	x
Cc1ccc(S(=O)(=O)N2C[C@H]3n4c(=O)ccc(=O)n4C[C@H](OC(=O)NCc4ccccc4F)[C@@]3(O)C2)cc1	x	-3%	u	x	u	x	x
CC1CN(C(=O)Cn2c(C(F)(F)F)nc3ccccc32)CC(C)O1 (stereo not drawn)	-7%	2%	-12%	-1%	0%	u	i
CC1(C)Cc2c(C#N)c(NCc3ccco3)nc(-c3ccco3)c2CO1	-32%	-4%	x	-4%	-9%	u	i
CCn1c2ccccc2c2cc(NC(=O)COC(=O)c3ccccc3O)ccc21	-9%	-4%	-2%	-4%	2%	-1%	x
C/C(=N\NC(=O)CCCNc1ccc(C)cc1)c1ccccn1	-36%	46%	11µM*	u	u	u	+
COc1ccc(C2=NNC(=O)CC2)cc1	-10%	5%	x	-4%	x	u	i
COCCNC(=O)COc1ccc(OCCNC[C@H](O)COc2ccccc2)cc1	x	x	i	x	-14%	x	x
CN(C)c1ccc(/C=C/c2ccnc3ccc([N+](=O)[O-])cc23)cc1	x	x	-14%	x	41%	x	x
CCOc1ccccc1NC(=S)Nc1ccccc1F	u	0%	x	5%	-11%	u	i
C/C(CC(c1ccccc1)c1c(O)c2ccccc2oc1=O)=N\NC(N)=S (stereo not drawn)	-8%	35%	4µM*	u	7.9µM*	11µM*	i
Cc1ccc(-c2nn(-c3ccccc3)cc2/C=N/n2c(-c3ccncc3)n[nH]c2=S)cc1	-24%	78%	-8%	0%	-4%	-4%	x
COc1cc(CN2CCOc3ccc(CN4CCC(O)(c5cccnc5)CC4)cc3C2)cc(OC)c1	x	x	-17%	x	4%	x	x
C/C(=N\NC(=O)c1ccc(CSc2nncn2C)cc1)c1ccc2ccccc2c1	-20%	-6%	i	-3%	-14%	u	i
CN(C)Cc1cc(OCc2ccccc2)cc(CN(C)C)c1O	x	1%	-13%	x	-10%	x	x
O=C(Nc1cc(S(=O)(=O)N2CCOCC2)ccc1N1CCCCC1)c1cc(-c2ccccn2)nc2ccccc12	-20%	-11%	3%	0%	-3%	-1%	x
CCN(CC)S(=O)(=O)c1cccc(C(=O)N/N=C/c2ccc(O)c(O)c2O)c1	20µM*	-6%[11.6 µM]	i	-9%	-7%	5µM*	+
COc1cccc(C(=O)NC(=S)NCc2ccco2)c1	-1%	-4%	-4%	-5%	-5%	u	+
COc1cc(=O)n2c(c1C(=O)N1CCc3ccccc3C1)CCN(Cc1ccc(CO)o1)CC2	x	x	-12%	x	-11%	x	x
COc1ccc(OC)c(-c2csc(NC(=O)Cc3ccc(OC)c(OC)c3)n2)c1	48%	u	7%	0%	0%	-1%	x
[O-][N+]12CCCc3cccc(c31)CCC2	x	x	i	x	0%	x	x
COc1ccc(NC(=O)N(C)C[C@H]2Oc3c(NC(=O)C4CC4)cccc3C(=O)N([C@H](C)CO)C[C@@H]2C)cc1	-12%	-3%	-13%	x	-3%	u	i
CN(C)c1ccc(/C=C/c2cc[n+]([O-])c3ccccc23)cc1	x	x	32%	x	-7%	x	x
CN(C)S(=O)(=O)c1ccc(C(=O)NCc2ccc3[nH]c4c(c3c2)CCCC4)cc1	28µM*	-19%	31%	u	-13%	3.5µM*	+
SMILES	AmpC no deterg	AMA1-RON2 inh	VACV mCherry inh	AmpC detergent	Vaccinia Venus	SARS PLpro yeast-1	SARS PLpro yeast-2
COc1cccc(-c2ccc3ncnc(NCc4cc(C)cs4)c3c2)c1	-16%	x	x	-1%	x	6.3µM*!	i
Oc1ccc(Br)cc1C1C=C(c2ccc3c(c2)OCO3)NC(c2ccc(Br)cc2)N1 (stereo not drawn)	x	x	30%	x	-12%	x	x
COc1ccc(C(=O)N2CCN(Cc3cc(OC)c(O)c(OC)c3)CC2)cc1OC	20%	-18%	2%	-2%	0%	20µM*	i
COc1ccc(NC(=O)Cn2c(=O)n(CCc3ccccc3)c(=O)c3c4c(sc32)CCCC4)cc1	x	x	-15%	-2%	-18%	x	x
CCOC(=O)C1=C(COC(=O)/C=C/c2ccco2)NC(=O)NC1C (stereo not drawn)	-10%	3%	-10%	-23%	-10%	u	i
Cc1ccc([C@H]2C[C@@H](O)[C@H](n3cc(C4CC4)nn3)CN2Cc2cccs2)cc1	x	1%	i	x	-28%	x	x
NC(=O)C1CCN(C(=O)c2cc(Cl)c3c(c2)OCCO3)CC1	-19%	9%	-15%	x	-11%	2.5µM*	i
CCSc1nnc(N(CCC(=O)O)CCC(=O)O)s1	-10%	-29%	i	u	-11%	u	i
Cn1cccc1C(=S)N=P(C1CCCCC1)(N1CCOCC1)N1CCOCC1	-4%	2%	i	-7%	-6%	2.8µM*	i
COc1cc(/C=N/NC(N)=S)ccc1OCc1ccc(C)cc1	-52%	55%	11µM*	-6%	u	u	+
Cc1noc(C)c1C(=O)Nc1nc(-c2ccc(F)cc2)cs1	-23%	2%[11.6 µM]	i	-2%	-11%	u	i
COc1cc(OC)cc(C(=O)N[C@H](C(=O)OCC(=O)Nc2cccc(F)c2)C(C)C)c1	25%	1%	i	2%	-13%	3.5µM*	i
CCSc1nnc(NC(=O)C(C)(C)C)s1	-14%	11%	-9%	4%	-6%	-4%	x
O=C(O)c1ccc(NCc2ccc3c(c2)OCO3)cc1	-21%	2%	-12%	u	-2%	u	i
O=C(Nc1nnc(Cc2ccccc2)s1)Nc1ccccc1F	-13%	1%	x	6%	x	u	+
N#CCCN1CCN(S(=O)(=O)c2ccc(C3CCCCC3)cc2)CC1	140%	-10%	x	4%	x	1%	x
Cc1nc(NCc2ccco2)c(C#N)c2c1COC(C)(C)C2	-17%	-10%	4%	-6%	15%	-1%	x
CC(=O)O[C@@]12CO[C@@H]1C[C@@H](O)[C@@]1(C)C(=O)[C@H](O)C3=C(C)[C@@H](OC(=O)[C@H](O)[C@@H](NC(=O)c4ccccc4)c4ccccc4)C[C@@](O)([C@@H](OC(=O)c4ccccc4)C12)C3(C)C (stereo partly drawn)	243%	-2%	u	-9%	-21%	u	u
O=[N+]([O-])c1cccc(-c2ccc(/C=N/NC(=S)Nc3cccc(F)c3)o2)c1	-57%	59%	-6%	7%	-16%	3%	x
